# From PubChem BioAssay (EPA / NIEHS)
# Inconclusive results are not listed. Activity calls are given as the source filed them. How the source made its calls: active means hit-call score of the fitted dose curve at least 0.9, where 1 is the maximum; inconclusive means response in the unintended direction; inactive means score below 0.9.
# Test: TOX21_PR_LUC_Followup_Agonist_viability: Viability Assessment in the Tox21 HEK293 Progesterone Receptor (PR) Agonism Luciferase Follow-Up Assay (AID 2283941);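 further: loss of signal means cytotoxicity so actives lower viability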
# Procedure, shortened: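 Seeding: HEK293-PR-A-luc, 3,000 cells/well, 5 h at 37C. Treatment: compound in DMSO, 16 h, 37C. Read: CellTiter-Glo ATP luminescence, signal loss taken as lower viability.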
row,Compound,outcome
1,CC(=O)O[C@@H]1CC2C3CCc4cc(OC(=O)c5ccccc5)ccc4C3CCC2(C)[C@H]1OC(C)=O (some centres not stated),inactive
2,CC(=O)OCC(=O)[C@@]1(O)CC[C@H]2[C@@H]3CCC4=CC(=O)CC[C@]4(C)[C@H]3C(=O)C[C@@]21C,inactive
3,C[C@@H]1C[C@H]2[C@@H]3C[C@H](F)C4=CC(=O)C=C[C@]4(C)[C@@]3(F)[C@@H](O)C[C@]2(C)[C@@]1(O)C(=O)CO,inactive
4,Clc1ccccc1CN1CCc2sccc2C1,inactive
5,CC(=O)OCC(=O)[C@H]1CC[C@H]2[C@@H]3CCC4=CC(=O)CC[C@]4(C)[C@H]3CC[C@]12C,inactive
6,C[C@]12CCC(=O)C=C1CC[C@H]1[C@@H]3CC[C@](O)(C(=O)CO)[C@@]3(C)C[C@H](O)[C@@]12F,inactive
7,C[C@@H]1CC(=O)NN=C1c1ccc(NN=C(C#N)C#N)cc1,inactive
8,CCC(=O)Oc1ccc2c(c1)CC[C@@H]1[C@@H]2CC[C@@]2(C)[C@H]1C[C@@H](OC(=O)CC)[C@@H]2OC(=O)CC,inactive
9,COC(=O)C1=C(C)NC(C)=C(C(=O)OC(C)C)C1c1cccc2nonc12 (configuration not stated),inactive
10,C/C=C1\C(=O)C[C@H]2[C@@H]3CCC4=CC(=O)CC[C@]4(C)[C@H]3CC[C@]12C,inactive
11,C[C@@H]1C[C@H]2[C@@H]3CCC4=CC(=O)C=C[C@]4(C)[C@@]3(F)[C@@H](O)C[C@]2(C)[C@@]1(O)C(=O)COC(=O)c1ccncc1,inactive
12,C/C=C1/C(=O)C[C@H]2[C@@H]3CCC4=CC(=O)CC[C@]4(C)[C@H]3CC[C@]12C,inactive
13,CC(=O)O[C@H]1CC[C@@]2(C)C(=CC[C@@H]3[C@@H]2CC[C@]2(C)C(C(C)=O)=CC[C@@H]32)C1,inactive
14,CCC(=O)O[C@]1(C(=O)COC)[C@@H](C)C[C@H]2[C@@H]3CCC4=CC(=O)C=C[C@]4(C)C3(F)[C@@H](O)C[C@@]21C (some centres not stated),inactive
15,CC(C)(C)C(O)/C=C/c1ccc2c(c1)OCO2 (configuration not stated),inactive
16,CCN(CC)CC(=O)OCC(=O)[C@@]1(O)CC[C@H]2[C@@H]3CCC4=CC(=O)CC[C@]4(C)[C@H]3[C@@H](O)C[C@@]21C,inactive
17,COC(=O)[C@@H]1CC2=CC(=O)CC[C@]2(C)[C@@]23O[C@@H]2C[C@@]2(C)[C@@H](CC[C@@]24CCC(=O)O4)[C@H]13,inactive
